Here are results for 57 compounds from ChEMBL document CHEMBL4513216, “Probing the Open Global Health Chemical Diversity Library for Multistage-Active Starting Points for Next-Generation Antimalarials” (ACS Infect Dis, 2020).

The whole screen tested about 69,000 compounds, of which about 8,600 (12%) showed an effect of 50% or more. Only a selection was taken, and strong results are over-represented in it overall.

This test has as its system Plasmodium berghei. Put plainly: Screen against P. berghei liver stage (PbLuc), transformed with Luciferase, at 10uM. It is filed as functional, HepG2. Particulars: tested at 10 uM.
Take `CO[C@H]1C[C@@H](O)C12CCN(CCCOc1ccc(C(N)=O)cc1)CC2`: the INHIBITION is on record as 33.7%. Next, `COc1c(CNCc2cccnc2N2CCCCC2)c(C)nn1C`: -91.6%; `Cc1cn(CC(=O)Nc2cc(C(C)C)nn2C)cn1`: -0.273%. Under `CCn1cc(CN2CCCN(C(=O)c3ccc(C)nc3)CC2)cn1` stands -47.6%; under `CNS(=O)(=O)CC(=O)N1CCC(c2cc3ccccc3[nH]2)CC1`, 18.6%; under `O=C(NCCc1nccs1)c1n[nH]c2c1CCC2`, -147%. Next, `Cn1ccc(C(=O)N2CCC[C@]3(C[C@@H](OCc4ccccn4)CO3)C2)n1`: 40.9%; `CCC(C)NC(=O)c1ccc(NC(=O)CCc2ccncc2)c(C)c1` (configuration not stated): 39%; `Cc1ncnc2c1CCN(C(=O)c1ccnnc1)CC2`: 60.1%. With `CCC(NC(=O)CC1CCN(CC)CC1)c1cn2cccnc2n1` (configuration not stated), the INHIBITION is given as -15.3%.

On to `CCn1cc(-n2cc3nc(N4CCN(C)CC4)[nH]cc-3c2=O)cn1`, for which the INHIBITION is -5.53%. For `CC(C)=CCN1C(=O)[C@@H]2CC[C@H]1CN(c1ncccc1C(N)=O)C2`, the INHIBITION is 49.7%. Under `CCN(Cc1noc(C2CCC2)n1)C(=O)c1cn2ccsc2n1` stands 30%. For the compound `CCCN1CCC(c2nc3ccc(-c4cccc(F)c4)cn3n2)CC1`, the INHIBITION is reported as 47.5%. Next, `Cc1nc2c(c(NC3CC3)n1)CCN(C(=O)C(C)(C)O)CC2`: 20.5%; `CCCC(O)CN1CCC(=O)N(CCOC)Cc2ccccc21` (configuration not stated): 6.34%. Under `CN(C)c1cc(C(=O)NCCc2nnc(-c3ccco3)[nH]2)ccn1` stands 17.4%. With `COc1cccc(OC2CN(C(=O)c3cc(CC(C)C)nn3C)C2)c1`, the INHIBITION is 79.2%.

Turning to `NC(=O)c1cc(NC(=O)N2CCCCCC2)ccc1F`, the INHIBITION was -7.9%. Under `C[C@H]1C(=O)NC[C@H]2CN(Cc3cccc(F)c3)C[C@H]21` stands 23.5%; under `O=C(Nc1cnn(CCN2CCOCC2)c1)c1ccccc1Cl`, -13.4%; under `CN(C)CC1CN(Cc2nc(-c3ccccn3)no2)CCO1` (configuration not stated), -11.4%. Next, `CC(O)c1cn(Cc2ccc(Cl)cc2)nn1` (configuration not stated): 24.7%.

Regarding `COc1cc(CN(C)Cc2cccnc2)c(SC)cc1OC`, the INHIBITION is 54.7%. Turning to `CN1CCCC1CCNC(=O)Nc1ccccc1` (configuration not stated), the INHIBITION was 27.3%. Next, `O=C(Cn1ccc2cc(Br)ccc21)NC[C@@H]1CCCN2CCCC[C@H]12`: 58.3%; `c1ccc(CN2CCN(c3ccc4nncn4n3)CC2)nc1`: 7.67%. Turning to `CCn1cc(CN2CCN(CC(O)c3cc(C)ccc3C)CC2)c(C)n1` (configuration not stated), the INHIBITION amounted to 43.6%. Consider `CCOc1ccc(C(=O)CC(SC2CCCCC2)C(=O)O)cc1` (configuration not stated), for which the INHIBITION came out at 16.1%.

Regarding `O=C(c1ccncc1F)N1Cc2nc(CN3CCCCC3)oc2C1`, the INHIBITION is 51.2%.

Take `CCc1nc(CNC2CCN(S(C)(=O)=O)CC2)cs1`: the INHIBITION stood at 28.3%. Next, `CC(C)(NCC(=O)NC(=O)NC1CC1)c1ccc2c(c1)OCO2`: 43.3%. Regarding `Cc1ncc2c(n1)CN(CC(=O)Nc1ccc(Cl)cn1)CC2`, the INHIBITION is recorded as 46.2%. Under `O=C(c1cocn1)N1CCC2(CC1)COC(COCc1ccccn1)C2` (configuration not stated) stands 8.03%; under `Cc1noc(Cl)c1CCC(=O)N1CCN(Cc2ccncc2)CC1`, 1.78%.

As to `Cc1nc(C)n(C2CCCN(C(=O)c3csc(C(C)C)n3)C2)n1` (configuration not stated), the INHIBITION was determined as 40.3%. Next, `O=C(NS(=O)(=O)Cc1ccon1)c1ccsc1`: 73.6%; `Cc1cc(C)c2cc(C(=O)N3CCN(Cc4ccco4)CC3)[nH]c2c1`: 9.04%; `CC(C)Cc1noc(-c2ccc(NCc3noc(C(C)C)n3)nc2)n1`: -26%. Next, `CN(Cc1cccc(CCN)c1)Cc1cccc2ncccc12`: 20.3%; `Cc1cc(CN(C)C(=O)C(c2cccnc2)N2CCOCC2)n[nH]1` (configuration not stated): 51.7%. Next, `CCN1CCN(Cc2nc(CCc3ccccc3)n[nH]2)CC1`: 56.5%.

Regarding `OC1(CNCCc2csc(-c3ccncc3)n2)CCCNC1` (configuration not stated), the INHIBITION is listed as -15%. Under `CCN(Cc1cccc(-c2ccncc2)c1)S(N)(=O)=O` stands 11.7%. Next, `N#Cc1ccc(CNC(=O)NC2CCN(CC(F)F)CC2)cc1`: 26.1%; `Cc1ccc(N2CC[C@]3(O)CCN(CCN4CCCC4=O)C[C@@H]3C2)nn1`: -2.25%; `CCN(C(=O)Cc1ccc(NCc2ncc[nH]2)cc1)c1ccccc1`: 22.2%. Under `CCCS(=O)(=O)N1C[C@@H]2COC[C@]2(CN2CCOCC2)C1` stands 6.83%; under `CN(Cc1ccccc1C#N)C1CCN(CCc2ccccn2)CC1`, -52.5%; under `CC(=O)Nc1nc(C(=O)N2CCCC(n3ccnc3)C2)cs1` (configuration not stated), 31.9%. Regarding `c1cnn(CC2CN(Cc3nc(C4CC4)no3)CCO2)c1` (configuration not stated), the INHIBITION was -12.2%. Turning to `CN1CCCC2(CC1)CCN(C(=O)CCc1ccccc1F)CC2`, the INHIBITION was 80%. Next, `Cc1ccc(-c2cc(N)c(=O)n(C(C)C(N)=O)n2)o1` (configuration not stated): -6.88%. Next, `O=C(CN1CCOC(CNc2cccnn2)C1)NCc1cccs1` (configuration not stated): 36.55%; `O=C(NCCCc1nc(=O)[nH][nH]1)c1ccc(Cl)cn1`: 67.5%; `O=C(NCCO)Nc1cnc2cc(Cl)ccc2c1O`: 24.4%. Under `O=S(=O)(NCc1ccc(S(=O)(=O)N2CCCC2)s1)c1cc(Cl)cc(Cl)c1` stands 40.6%.
